Bioassay records (PubChem BioAssay)
Pf Dd2 inh: inhibitors of Plasmodium falciparum Dd2 growth | hit rate 4.3% among 120,000 | AID 1347417 | Potency, µM (series often up to 28.9 µM), hits mostly inhibitors | P. falciparum Dd2 growth, SYBR Green, 72 h; active = well fitted inhibition curve with a large enough effect; note: nearly all actives have a fitted effect of over 65% in size
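Infected erythrocytes (Dd2, 0.3% parasitemia, 2.5% hematocrit final) are added to compound in RPMI-1640/Albumax II medium, grown 72 h at 37C in low oxygen, then lysed with saponin/Triton-X containing SYBR Green and read by fluorescence.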
Large screens that a line does not name were inactive. Only a selection was taken, and hits are over-represented in it overall.

CC(C)c1nc2c(c(-c3ccc(O)cc3)n1)CCN(Cc1cccc3ccccc13)CC2	Pf Dd2 inh 3.16µM
O=C1NCCCCCN(C(=O)CCCc2ccccc2)[C@H]2CCCC[C@@H]12	none
COCCOC(=O)C1=C(C)N=C2SC=C(CC(=O)Nc3cccc(OC)c3)N2C1c1ccccc1 (stereo not given)	none
COc1ccccc1CNC(=O)C1CC(=O)N(c2n[nH]c3cccc(F)c23)C1 (stereo not given)	none
CN1CCCC1CCNc1nccc(-c2cnn(-c3ccc(F)cc3)c2)n1 (stereo not given)	Pf Dd2 inh 8.91µM
CC(C)NC(=O)N1CCOc2ccc(CCC(=O)NC3CCS(=O)(=O)C3)cc2C1 (stereo not given)	none
O=C(CC1CCOCC1)NCC1CCN(Cc2cccc(F)c2)CC1	none
Cc1cccc(C(=O)N2C[C@@H](Oc3ccccc3)C[C@@H]2C(=O)N2CCOCC2)c1	none
COc1ccc(CCC(=O)Nc2cccc(-c3nnc4n3CCCC4)c2)cc1	Pf Dd2 inh 7.9µM
CCN1CCCC2(CCN(C(=O)Cn3ccccc3=O)C2)C1=O (stereo not given)	none
COc1ccccc1CNC(=O)CCC1CCCN(S(=O)(=O)c2ccccc2F)C1 (stereo not given)	none
C=CCn1cc2c3c(cccc31)[C@H](CC(C)C)N[C@H](C(=O)NCCN(C)C)C2	none
CC(C)(C)CC(=O)N1CCN2C(=O)c3cc(-c4ccc(Cl)cc4)ccc3NC(=O)[C@H]2C1	none
COC(=O)c1ccc(NC(=O)c2c(NCc3cccc(F)c3)sc3c2CCCC3)cc1	Pf Dd2 inh 13µM
CCOC(=O)C1(Cc2ccccc2F)CCCN(C(=O)C2=C(C)OCCO2)C1 (stereo not given)	none
O=C(Nc1ccc2c(c1)OCO2)c1cccc2c1CCN2C(=O)Nc1ccc(F)cc1	none
Cc1ccsc1C(=O)NCCC1CCN(C(=O)Nc2ccccc2)CC1	none
OCC1(CNCC2CCCC2)C[C@@H](O)[C@@H](O)C1 (stereo not given in full)	none
CN1CCC(N2CC[C@H](c3nc4ccccc4[nH]3)C2)CC1	none
O=C(Cc1cccc(F)c1)NC1CCN(c2cc(-c3ccc(F)cc3)[nH]n2)C1 (stereo not given)	Pf Dd2 inh 6.31µM
COc1ccc(/C=C/C(=O)Nc2cc(-c3nc4ccccc4o3)ccc2OC)cc1	none
Cc1ccc(C)c(C(=O)c2c(N)c(-c3nc(-c4ccc5c(c4)OCO5)cs3)c3ccccn23)c1	Pf Dd2 inh 8.9µM
CCO[C@H]1CN(C(=O)Cc2nc(C)sc2C)C[C@@H]1O	none
COc1cc(C(=O)N2CCC(n3c(=O)[nH]c4ccccc43)CC2)nc2ccccc12	none
CCn1cc(CN2CCC(Oc3ccc4ccccc4c3)(C(=O)O)CC2)c(C)n1	none
CC(C)NC(=O)N1CCC(O)(c2csc(CN3CCN(C)CC3)n2)CC1	none
CN(C)CCN(C)CC[C@H]1CN(C(=O)Cc2ccccc2)CC[C@H]1CC(=O)O	none
COCCn1c(SCC(=O)c2c(C)[nH]c3ccccc23)nc2cc(C(=O)NC(C)C)ccc2c1=O	none
Cc1ccc(-c2ccc3nnc(CNC(=O)COc4ccccc4)n3n2)cc1	none
CCOC(=O)N1CCc2c(sc3c2c(=O)n(-c2ccc(Cl)cc2)c(=O)n3CC(=O)Nc2ccccc2)C1	Pf Dd2 inh 8.9µM
O=C(/C=C/c1ccccc1)Nc1nc2n(n1)C(c1ccc(Cl)cc1)C=C(c1ccccc1)N2 (stereo not given)	Pf Dd2 inh 11µM
Cn1nc(C2CCN(C(=O)COc3ccc(F)cc3)CC2)c2c1CCOC2	none
CCOc1ccc(NC(=O)Cn2c(-c3ccc(F)cc3)nc(C)c(CCO)c2=O)cc1	none
Cc1ncsc1C1N(C2CCN(C(=O)c3cnccn3)CC2)C(=O)C12CCCC2 (stereo not given)	none
CC[C@H]1CN(C(=O)c2ccccc2)CC[C@H]1CC(=O)N1CCOCC1	none
Cn1c(=O)n([C@H]2CCCN(C(=O)c3ccn[nH]3)C2)c2ncccc21	none
O=C(CCC1CCN(C(=O)c2ccccc2)CC1)Nc1ccccc1F	none
COc1ccc2c(c1)c(CN1CCC3(CC1)CC(O)CCO3)cn2C (stereo not given)	none
Cc1cccc(-c2nc3c4ccccc4nc(NCc4ccc(F)cc4)n3n2)c1	none
CC[C@H]1CN(S(=O)(=O)c2ccccc2)CC[C@H]1CC(=O)N1CCOCC1	none
CS(=O)(=O)Nc1ccc(C2(C(=O)NCc3ccccc3Cl)CCCCC2)cc1	none
Cc1ccc(-c2nc3ccc(Cl)cn3c2Nc2ccc3c(c2)OCCO3)s1	none
CC(C)c1cc(NCCC(=O)NC2CCCCC2)n2nccc2n1	none
COCC(=O)N1CC[C@H](c2nc3ccc(C)cc3[nH]2)C1	none
COC(=O)c1c(NC(=O)COc2cc(C)ccc2C(C)C)sc2c1CCC(C)C2 (stereo not given)	none
O=C(NCc1nc(-c2cccc(F)c2)c(-c2ccccn2)[nH]1)[C@@H]1C[C@@H](O)CN1	none
CC(C)CN1CCN(C2CCOC3(CCN(C(=O)c4cccs4)CC3)C2)CC1 (stereo not given)	none
Cn1ncc(CN2CC[C@@H](c3ccc4c(c3)OCO4)[C@H](O)C2)c1C1CC1	none
Cc1ccc(-c2nc3ccccc3[nH]2)cc1NC(=O)COc1cccc(C)c1C	Pf Dd2 inh 7.1µM
COc1ccc(-c2noc(N3CCC(C(=O)Nc4cccc(C)c4C)CC3)n2)cc1	none
COc1ccccc1N1CCN(C(=O)c2c(C)oc3ncn(CC(C)C)c(=O)c23)CC1	none
O=C(Nc1ccc2c(c1)OCCO2)C1CCN(C(=O)N2CC3CC(C2)[C@H]2CCCC(=O)N2C3)CC1 (stereo not given in full)	none
COc1ccc(C(=O)N2CCC(Cc3nncn3Cc3ccccc3)C2)cc1 (stereo not given)	none
O=C(Cn1c(-c2cccs2)cc2ccccc21)NCCCN1CCN(c2ccc(F)cc2)CC1	Pf Dd2 inh 10µM
COCCOC1CCN(S(=O)(=O)c2ccc(F)cc2)CC1	none
CCc1ccccc1NC(=O)Nc1cc(C(=O)NCc2ccccc2OC)ccc1N1CCCC1	none
CCNC(=O)CN1CCCC(CNC(=O)c2cccc(C(F)(F)F)c2)C1 (stereo not given)	none
COc1ccccc1NC(=O)Nc1cccc(-c2nnc3n2CCCC3)c1	none
CCOc1ccc(CN(C)C2CCOc3ccccc32)cc1 (stereo not given)	none
COc1cc2c(cc1OC)C(CNC(=O)c1ccccc1)N(C(=O)Nc1cccc(F)c1)CC2 (stereo not given)	none
O=C(C1CCCCC1)N1CC[C@H](c2nc3ccc(C(F)(F)F)cc3[nH]2)C1	none
O=C1CNc2ccc(C(=O)NCc3cc4n(n3)CCCNC4)cc2N1	none
Cc1ccc(C(=O)N2CCCCCCNC(=O)[C@@H]3C[C@@H](C(=O)N4CCc5ccccc5C4)C[C@@H]32)s1	Pf Dd2 inh 7.9µM
O=C(NCCC1CCN(C(=O)Nc2ccc(F)cc2F)CC1)c1cccc(F)c1	none
CC(C)CCN1CCC(N2CCN(S(=O)(=O)c3ccc4c(c3)CCC4)CC2)C1=O (stereo not given)	Pf Dd2 inh 7.08µM
c1ccc(CNc2nc3ccccc3c3nc(-c4ccccc4)nn23)cc1	Pf Dd2 inh 8.9µM
O=C(Nc1cnc(-c2ccc(Cl)cc2)nc1)c1ccccc1Cl	none
